Assay results reported in PubChem BioAssay (NCATS).
Inconclusive results are not listed. The source made the active and inactive calls. Calls follow the shape of the dose curve; as a rule, active = well fitted cell-killing curve with a large enough effect; inconclusive = small, poorly fitted or top-dose-only effect, or effect the other way; inactive = flat fitted curve, though single readings scatter.

Tests used:
Experiment in all cases: Primary qHTS to identify gynecologic anti-cancer compounds using libraries of approved drugs and bioactive compounds (AID 1345084); also: nearly all actives have a fitted effect of over 55% in size
C33A = details: Gynecologic cancer cell panel viability, ATPlite luminescence, 48 h; series mostly up to 57.5 µM
Outline: (§1)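 Cytotoxicity screen measuring ATP content by luciferase luminescence. Each compound is applied at five concentrations for 48 h at 37 C with 5% CO2.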

CAOV3 = details: Gynecologic cancer cell panel viability, ATPlite luminescence, 48 h; series mostly up to 57.5 µM
Outline: as §1

CASKI = details: Gynecologic cancer cell panel viability, ATPlite luminescence, 48 h; series mostly up to 57.5 µM
Outline: as §1

Es-2 = details: Gynecologic cancer cell panel viability, ATPlite luminescence, 48 h; series mostly up to 57.5 µM
Outline: as §1

HeLa = details: Gynecologic cancer cell panel viability, ATPlite luminescence, 48 h; series mostly up to 57.5 µM
Outline: as §1

Hek293T = details: Gynecologic cancer cell panel viability, ATPlite luminescence, 48 h, control line for the selectivity index; series mostly up to 57.5 µM
Outline: as §1

JEG-3 = details: Gynecologic cancer cell panel viability, ATPlite luminescence, 48 h; series mostly up to 57.5 µM
Outline: as §1

OV90 = details: Gynecologic cancer cell panel viability, ATPlite luminescence, 48 h; series mostly up to 57.5 µM
Outline: as §1

PA-1 = details: Gynecologic cancer cell panel viability, ATPlite luminescence, 48 h; series mostly up to 57.5 µM
Outline: as §1

SKOV3 = details: Gynecologic cancer cell panel viability, ATPlite luminescence, 48 h; series mostly up to 57.5 µM
Outline: as §1

Tov-21-G = details: Gynecologic cancer cell panel viability, ATPlite luminescence, 48 h; series mostly up to 57.5 µM
Outline: as §1

Tov112D = details: Gynecologic cancer cell panel viability, ATPlite luminescence, 48 h; series mostly up to 57.5 µM
Outline: as §1
% is scaled to controls: 0 for no effect and ±100 for the full control effect.

C/C=C(/C)C(=O)O[C@@H]1C[C@@H](OC(=O)/C(C)=C\C)[C@@]2(C)C3C(=O)C=C(C)C2C3C1(C)C
inactive: Potency (C33A) | Potency (CAOV3) | outcome (CASKI) | Potency (Es-2) | Potency (HeLa) | Potency (Hek293T) | Potency (JEG-3) | Potency (OV90) | Potency (PA-1) | Potency (SKOV3) | Potency (Tov-21-G) | Potency (Tov112D)

COc1cc(Nc2nc3c(s2)CCCC3c2ccccc2)ccc1-n1cnc(C)c1 (configuration not stated)
inactive: activity change, negative = cytotoxicity (C33A) 6.98% [at 11.6 µM] | activity change, negative = cytotoxicity (CAOV3) 6.61% [at 11.6 µM] | activity change, negative = cytotoxicity (CASKI) 15.8% [at 11.6 µM] | activity change, negative = cytotoxicity (Es-2) 3.55% [at 11.6 µM] | activity change, negative = cytotoxicity (HeLa) -6.36% [at 11.6 µM] | activity change, negative = cytotoxicity (Hek293T) 8.6% [at 11.6 µM] | activity change, negative = cytotoxicity (JEG-3) 2.94% [at 11.6 µM] | activity change, negative = cytotoxicity (OV90) 7.49% [at 11.6 µM] | activity change, negative = cytotoxicity (PA-1) 7.13% [at 11.6 µM] | activity change, negative = cytotoxicity (SKOV3) 7.37% [at 11.6 µM] | activity change, negative = cytotoxicity (Tov-21-G) 9.24% [at 11.6 µM] | activity change, negative = cytotoxicity (Tov112D) 0.142% [at 11.6 µM]

CC(=O)O[C@@H]1[C@H](O[C@@H]2OC[C@](O)(CO)[C@H]2O)[C@@H](O[C@@H]2O[C@@H](C)[C@H](O)[C@@H](O[C@@H]3O[C@H](CO)[C@@H](O)[C@H](O)[C@H]3O)[C@H]2O)[C@H](OC(=O)[C@]23CCC(C)(C)C[C@H]2C2=CCC4[C@@]5(C)C[C@H](O)[C@H](O[C@@H]6O[C@H](C(=O)O)[C@@H](O)[C@H](O)[C@H]6O)[C@@](C)(C(=O)O)C5CC[C@@]4(C)[C@]2(C)CC3)O[C@@H]1C (some centres not stated)
inactive: activity change, negative = cytotoxicity (C33A) -1.36% [at 6.55 µM] | activity change, negative = cytotoxicity (CAOV3) 22.8% [at 6.55 µM] | activity change, negative = cytotoxicity (CASKI) 2.72% [at 6.55 µM] | activity change, negative = cytotoxicity (Es-2) 1.19% [at 6.55 µM] | activity change, negative = cytotoxicity (HeLa) -1.07% [at 6.55 µM] | activity change, negative = cytotoxicity (Hek293T) 4.41% [at 6.55 µM] | activity change, negative = cytotoxicity (JEG-3) -1.98% [at 6.55 µM] | activity change, negative = cytotoxicity (OV90) 0.0108% [at 6.55 µM] | activity change, negative = cytotoxicity (PA-1) 3.28% [at 6.55 µM] | activity change, negative = cytotoxicity (SKOV3) 27% [at 6.55 µM] | activity change, negative = cytotoxicity (Tov-21-G) 0.936% [at 6.55 µM] | activity change, negative = cytotoxicity (Tov112D) -2.6% [at 6.55 µM]

COc1cc(O)cc(O[C@@H]2O[C@H](CO)[C@@H](O[C@@H]3OC[C@](O)(CO)[C@H]3O)[C@H](O)[C@H]2O)c1OC
inactive: Potency (C33A) | Potency (CAOV3) | outcome (CASKI) | Potency (Es-2) | Potency (HeLa) | Potency (Hek293T) | Potency (JEG-3) | Potency (OV90) | Potency (PA-1) | Potency (SKOV3) | Potency (Tov-21-G) | Potency (Tov112D)

Cc1nc2cc(-c3cc(F)cc(C#N)c3)ccc2s1
inactive: Potency (C33A) | Potency (CAOV3) | outcome (CASKI) | Potency (Es-2) | Potency (HeLa) | Potency (Hek293T) | Potency (JEG-3) | Potency (OV90) | Potency (PA-1) | Potency (SKOV3) | Potency (Tov-21-G) | Potency (Tov112D)

CC1=CC23[C@H](C=C(C(=O)O)[C@@H]2COC(=O)[C@]3(O)CO)[C@@H]1C (some centres not stated)
inactive: Potency (C33A) | Potency (CAOV3) | outcome (CASKI) | Potency (Es-2) | Potency (HeLa) | Potency (Hek293T) | Potency (JEG-3) | Potency (OV90) | Potency (PA-1) | Potency (SKOV3) | Potency (Tov-21-G) | Potency (Tov112D)
